In PubChem BioAssay (Tox21):
Results filed as inconclusive are left out. Activity calls are given as the source filed them. The call rests on the fitted dose curve; in most records, active means well fitted curve in the direction sought with a large enough effect in the repeat runs; inconclusive means weak or mixed curves; inactive means no such curve, though single readings can be large; an effect the other way counts as inactive or inconclusive.

What was measured:
[1] = biological target: Cytochrome P450 2D6 (Homo sapiens) (UniProt P10635); test: Cytochrome P450 Family 2 Subfamily D Member 6 (CYP2D6) small molecule antagonists: luciferase reporter qHTS assay (AID 1671196); further: nearly all actives have a fitted effect of over 50% in size; further: potency means the concentration at half of the fitted maximal effect; on activity change, negative = inhibition: series mostly up to about 120 µM
Sequence of Cytochrome P450 2D6 (Homo sapiens) (P10635 whole entry, looked up): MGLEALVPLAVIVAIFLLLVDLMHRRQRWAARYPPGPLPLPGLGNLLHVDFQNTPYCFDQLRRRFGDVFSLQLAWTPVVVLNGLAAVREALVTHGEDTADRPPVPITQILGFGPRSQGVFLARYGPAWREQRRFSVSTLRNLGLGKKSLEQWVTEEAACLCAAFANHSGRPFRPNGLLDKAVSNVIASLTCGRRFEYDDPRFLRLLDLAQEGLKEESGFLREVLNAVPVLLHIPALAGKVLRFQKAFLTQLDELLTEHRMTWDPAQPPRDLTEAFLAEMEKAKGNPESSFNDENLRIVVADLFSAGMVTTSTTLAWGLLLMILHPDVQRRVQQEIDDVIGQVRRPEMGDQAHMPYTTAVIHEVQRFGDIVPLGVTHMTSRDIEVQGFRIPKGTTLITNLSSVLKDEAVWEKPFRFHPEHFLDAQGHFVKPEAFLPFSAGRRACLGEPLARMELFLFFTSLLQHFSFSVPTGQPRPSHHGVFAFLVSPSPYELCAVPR
Procedure, shortened: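 CYP2D6 activity was followed as luminescence from its luciferin product after a 1 h NADPH-driven reaction at room temperature. Enzyme-substrate mix and compound were pre-incubated for 10 min, and the signal was read 20 min after adding detection reagent.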

[2] = biological target: Cytochrome P450 2C19 (Homo sapiens) (UniProt P33261); test: Cytochrome P450 Family 2 Subfamily C Member 19 (CYP2C19) small molecule antagonists: luciferase reporter qHTS assay (AID 1671197); further: nearly all actives have a fitted effect of over 65% in size; further: potency means the concentration at half of the fitted maximal effect; on activity change, negative = inhibition: series mostly up to about 120 µM
Sequence of Cytochrome P450 2C19 (Homo sapiens) (P33261 whole entry, looked up): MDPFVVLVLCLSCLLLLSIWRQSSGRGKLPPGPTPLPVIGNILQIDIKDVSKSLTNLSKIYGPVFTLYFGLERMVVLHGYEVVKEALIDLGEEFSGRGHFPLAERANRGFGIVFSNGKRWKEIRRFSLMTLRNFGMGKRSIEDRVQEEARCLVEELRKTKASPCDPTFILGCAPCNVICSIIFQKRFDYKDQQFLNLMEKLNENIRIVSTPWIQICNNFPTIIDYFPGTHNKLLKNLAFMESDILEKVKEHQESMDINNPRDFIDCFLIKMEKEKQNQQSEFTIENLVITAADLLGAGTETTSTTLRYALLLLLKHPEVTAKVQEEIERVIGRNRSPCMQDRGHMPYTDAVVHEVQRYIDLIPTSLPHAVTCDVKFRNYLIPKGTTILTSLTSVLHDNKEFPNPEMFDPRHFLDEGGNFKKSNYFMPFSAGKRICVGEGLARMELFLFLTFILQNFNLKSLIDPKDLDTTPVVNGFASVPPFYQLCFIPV
Procedure, shortened: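 Luminescent readout of CYP2C19 activity: luciferin product detected 20 min after adding detection reagent. Before that, compound and enzyme-substrate mix preincubated 10 min at room temperature; NADPH-regenerating system started a 1 h, 37C reaction. Ketoconazole as positive control.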

[3] = biological target: Cytochrome P450 2C9 (Homo sapiens) (UniProt P11712); test: Cytochrome P450 Family 2 Subfamily C Member 9 (CYP2C9) small molecule antagonists: luciferase reporter qHTS assay (AID 1671198); further: nearly all actives have a fitted effect of over 50% in size; further: potency means the concentration at half of the fitted maximal effect; on activity change, negative = inhibition: series mostly up to about 120 µM
Sequence of Cytochrome P450 2C9 (Homo sapiens) (P11712 whole entry, looked up): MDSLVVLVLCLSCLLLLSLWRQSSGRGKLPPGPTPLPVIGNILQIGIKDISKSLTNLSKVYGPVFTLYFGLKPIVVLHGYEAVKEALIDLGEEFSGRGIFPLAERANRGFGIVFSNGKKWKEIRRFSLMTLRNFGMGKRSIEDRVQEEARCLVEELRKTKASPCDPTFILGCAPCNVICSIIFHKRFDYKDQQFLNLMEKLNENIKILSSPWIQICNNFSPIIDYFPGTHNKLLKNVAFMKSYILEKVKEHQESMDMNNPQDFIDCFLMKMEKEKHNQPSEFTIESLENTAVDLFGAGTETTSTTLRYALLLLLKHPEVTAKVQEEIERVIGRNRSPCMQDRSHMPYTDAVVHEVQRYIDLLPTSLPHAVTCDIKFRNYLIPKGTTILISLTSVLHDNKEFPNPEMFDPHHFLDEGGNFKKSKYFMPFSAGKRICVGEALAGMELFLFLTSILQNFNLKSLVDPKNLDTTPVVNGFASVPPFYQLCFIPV
Procedure, shortened: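 Enzyme-substrate mix preincubated with compound 10 min at room temperature; reaction started with NADPH regeneration solution, 1 h 37C. Luminescent luciferin product read after 20 min detection reagent.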

[4] = biological target: Voltage-gated inwardly rectifying potassium channel KCNH2 (Homo sapiens) (UniProt Q12809); test: Human Ether-a-go-go-Related Gene (hERG) channel small molecule antagonists: fluorescence cell-based qHTS assay (AID 1671200);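 further: hERG-expressing U2OS cells given a thallium stimulus after FluxOR II dye loading; series mostly up to about 77 µM; nearly all actives have a fitted effect of over 50% in size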
Sequence of Voltage-gated inwardly rectifying potassium channel KCNH2 (Homo sapiens) (Q12809 whole entry, looked up): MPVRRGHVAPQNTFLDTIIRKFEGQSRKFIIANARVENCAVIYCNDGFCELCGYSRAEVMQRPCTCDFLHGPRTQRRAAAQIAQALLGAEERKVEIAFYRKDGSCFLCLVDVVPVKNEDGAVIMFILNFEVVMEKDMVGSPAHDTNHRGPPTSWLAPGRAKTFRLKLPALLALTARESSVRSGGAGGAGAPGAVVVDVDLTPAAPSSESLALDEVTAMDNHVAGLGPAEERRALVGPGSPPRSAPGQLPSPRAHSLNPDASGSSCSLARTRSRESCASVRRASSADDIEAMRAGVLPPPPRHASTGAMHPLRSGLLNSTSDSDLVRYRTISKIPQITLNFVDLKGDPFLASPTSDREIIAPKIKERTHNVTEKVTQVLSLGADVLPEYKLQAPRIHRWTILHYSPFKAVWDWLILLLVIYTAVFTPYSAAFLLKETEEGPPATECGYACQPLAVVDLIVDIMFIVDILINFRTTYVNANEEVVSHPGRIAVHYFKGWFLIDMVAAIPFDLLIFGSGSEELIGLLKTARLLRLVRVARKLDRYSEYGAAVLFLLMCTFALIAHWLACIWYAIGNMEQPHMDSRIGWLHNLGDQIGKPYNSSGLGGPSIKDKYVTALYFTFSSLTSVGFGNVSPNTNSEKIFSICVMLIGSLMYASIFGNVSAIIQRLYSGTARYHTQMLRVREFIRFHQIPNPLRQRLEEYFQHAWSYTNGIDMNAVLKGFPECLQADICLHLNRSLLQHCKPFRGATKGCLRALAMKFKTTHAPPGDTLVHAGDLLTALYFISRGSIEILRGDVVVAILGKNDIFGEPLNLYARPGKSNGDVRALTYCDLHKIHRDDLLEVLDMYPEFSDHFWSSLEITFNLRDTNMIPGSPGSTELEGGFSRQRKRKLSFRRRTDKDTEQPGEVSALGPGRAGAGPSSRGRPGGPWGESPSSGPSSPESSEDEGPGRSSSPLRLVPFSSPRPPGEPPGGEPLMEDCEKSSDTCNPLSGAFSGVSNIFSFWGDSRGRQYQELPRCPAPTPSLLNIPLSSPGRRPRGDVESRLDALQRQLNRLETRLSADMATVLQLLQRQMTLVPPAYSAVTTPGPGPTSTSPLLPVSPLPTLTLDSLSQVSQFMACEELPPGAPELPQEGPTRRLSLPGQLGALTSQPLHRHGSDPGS
Procedure, shortened: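 Thallium served as the potassium surrogate; its influx into dye-loaded U2OS cells carrying the channel was measured by fluorescence over 2 min.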

[5] = biological target: Cytochrome P450 3A4 (Homo sapiens) (UniProt P08684); test: Cytochrome P450 Family 3 Subfamily A Member 4 (CYP3A4) small molecule antagonists: luciferase reporter qHTS assay (AID 1671201); further: nearly all actives have a fitted effect of over 50% in size; further: potency means the concentration at half of the fitted maximal effect; on activity change, negative = inhibition: series mostly up to about 120 µM
Sequence of Cytochrome P450 3A4 (Homo sapiens) (P08684 whole entry, looked up): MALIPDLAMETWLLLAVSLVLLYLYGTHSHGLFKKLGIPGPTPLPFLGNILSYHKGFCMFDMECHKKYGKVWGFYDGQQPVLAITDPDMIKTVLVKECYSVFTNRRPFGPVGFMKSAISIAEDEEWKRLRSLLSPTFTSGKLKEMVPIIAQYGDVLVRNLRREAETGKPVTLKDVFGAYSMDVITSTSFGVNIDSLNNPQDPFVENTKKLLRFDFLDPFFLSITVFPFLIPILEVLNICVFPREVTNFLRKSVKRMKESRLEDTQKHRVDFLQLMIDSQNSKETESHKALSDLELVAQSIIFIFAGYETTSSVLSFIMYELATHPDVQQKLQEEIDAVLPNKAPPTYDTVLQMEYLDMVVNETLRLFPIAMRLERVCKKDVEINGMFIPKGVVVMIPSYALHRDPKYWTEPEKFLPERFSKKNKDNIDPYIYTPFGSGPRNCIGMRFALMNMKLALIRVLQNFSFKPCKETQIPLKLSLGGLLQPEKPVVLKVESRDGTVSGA
Procedure, shortened: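 Relative luminescence units after 20 min with luciferin detection reagent served as read-out. Beforehand, CYP3A4 turned over a proluciferin substrate for 1 h at room temperature with NADPH regeneration, following 10 min compound preincubation.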
On the % scale 0 is the no-effect control and ±100 the full control effect.

CCCCCCCC(=O)N(C)C
inactive: Potency [1] | Potency [2] | Potency [3] | Potency [4] | Potency [5]

COC(=O)/C=C(\C)CCC=C(C)C
inactive: Potency [1] | Potency [4]
active: Potency [2] 25.2 µM | Potency [3] 39.9 µM | Potency [5] 31.7 µM

CC/C=C\CCOC(=O)c1ccccc1
inactive: Potency [1] | Potency [2] | Potency [3] | Potency [4] | Potency [5]

Cc1cc(N)no1
inactive: Potency [2] | Potency [3] | Potency [4] | Potency [5]
active: Potency [1] 65.6 µM

CCO[Si](CC(C)C)(OCC)OCC
inactive: Potency [4]
active: Potency [1] 44.8 µM | Potency [2] 35.6 µM | Potency [3] 39.9 µM | Potency [5] 31.7 µM

Nc1nc(Cl)cc(Cl)n1
inactive: Potency [1] | Potency [2] | Potency [3] | Potency [4] | Potency [5]

Cc1ccc(NC(N)=O)cc1
inactive: Potency [1] | Potency [2] | Potency [3] | Potency [4] | Potency [5]

COc1cc(S(N)(=O)=O)cc(C(=O)O)c1OC
inactive: Potency [1] | Potency [2] | Potency [3] | Potency [4] | Potency [5]

CCCCCCC(=O)c1ccccc1
inactive: Potency [1] | Potency [2] | Potency [3] | Potency [4] | Potency [5]

COC(=O)c1cc(Cl)c(NC(C)=O)cc1OC
inactive: Potency [1] | Potency [2] | Potency [3] | Potency [4] | Potency [5]

CSC(=O)c1cccc2nnsc12
active: Potency [1] 35.6 µM | Potency [2] 12.6 µM | Potency [3] 7.96 µM
inactive: Potency [4] | Potency [5]

CCOCCOCCOC(C)=O
inactive: Potency [1] | Potency [2] | Potency [3] | Potency [4] | Potency [5]

O=CN1CCCCC1
inactive: Potency [1] | Potency [2] | Potency [3] | Potency [4] | Potency [5]

CCc1ncc(C)[nH]1
inactive: Potency [1] | Potency [2] | Potency [3] | Potency [4] | Potency [5]

Clc1cc(Cl)c(Cl)c(Cl)c1Cl
inactive: Potency [1] | Potency [2] | Potency [3] | Potency [4] | Potency [5]

CC(C)(C)OC=O
inactive: Potency [1] | Potency [2] | Potency [3] | Potency [4] | Potency [5]

C=CCCCCCCCCOC(C)=O
inactive: Potency [1] | Potency [2] | Potency [3] | Potency [4] | Potency [5]

CN(C)CCCN(C)C
inactive: activity change, negative = inhibition [1] -7.64% [at 10.5 µM] | activity change, negative = inhibition [2] -19.3% [at 10.5 µM] | activity change, negative = inhibition [3] -13.3% [at 10.5 µM] | activity change, negative = inhibition [4] 0.578% [at 6.97 µM] | activity change, negative = inhibition [5] 12.7% [at 10.5 µM]

CCCC(C)C(O)CC (stereo not given)
inactive: Potency [1] | Potency [2] | Potency [3] | Potency [4] | Potency [5]

O=C(O)/C=C(\CC(=O)O)C(=O)O
inactive: Potency [1] | Potency [2] | Potency [3] | Potency [4] | Potency [5]

CNC(C)=O
inactive: Potency [1] | Potency [2] | Potency [3] | Potency [4] | Potency [5]

CC(=O)OC1CCC(C(C)(C)C)CC1 (stereo not given)
inactive: Potency [1] | Potency [2] | Potency [3] | Potency [4] | Potency [5]

CC(=O)c1c(C)cc(C(C)(C)C)cc1C
inactive: Potency [1] | Potency [3] | Potency [4] | Potency [5]
active: Potency [2] 71 µM

CCNC(=O)C(C)OC(=O)Nc1ccccc1 (stereo not given)
active: Potency [2] 79.6 µM | Potency [3] 35.6 µM
inactive: Potency [1] | Potency [4] | Potency [5]

Cc1ccc2ccccc2n1
inactive: Potency [1] | Potency [2] | Potency [3] | Potency [4] | Potency [5]

CCCOc1ccc(C(=O)OCCN(CC)CC)cc1N
active: Potency [1] 4.9 µM
inactive: Potency [2] | Potency [3] | Potency [4] | Potency [5]

CC(=O)SCC(CC(=O)c1ccc(C)cc1)C(=O)O (stereo not given)
active: Potency [3] 15.5 µM
inactive: Potency [1] | Potency [2] | Potency [4] | Potency [5]

O=C1c2ccccc2C(=O)N1CO
inactive: Potency [1] | Potency [2] | Potency [3] | Potency [4] | Potency [5]

Cc1ccc(O)c([N+](=O)[O-])c1
active: Potency [1] 71.8 µM
inactive: Potency [2] | Potency [3] | Potency [4] | Potency [5]
